Experimental data taken from PubChem BioAssay (EPA / NIEHS).
Calls of active or inactive are those of the source. Rule for the calls: active = hit-call score of the fitted dose curve at least 0.9, where 1 is the maximum; inactive = score below 0.9.

What was measured:
[1] = read-out: Thrombomodulin, THBD (gene 7056); test: BSK_CASM3C_Thrombomodulin: BioMAP Diversity Plus: CASM3C Assay for Thrombomodulin Biomarker Activity (AID 2283051); settings: primary human coronary artery smooth muscle cells; actives raise or lower the signal;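 note: thrombomodulin protein level measured by ELISA 24 h after dosing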
[2] = read-out: Tissue Factor, F3 (gene 2152); test: BSK_CASM3C_TissueFactor: BioMAP Diversity Plus: CASM3C Assay for Tissue Factor Biomarker Activity (AID 2283052); settings: primary human coronary artery smooth muscle cells; actives raise or lower the signal;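 note: cell surface tissue factor protein level read by ELISA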
[3] = read-out: Urokinase-type plasminogen activator receptor (uPAR), PLAUR (gene 5329); test: BSK_CASM3C_uPAR: BioMAP Diversity Plus: CASM3C Assay for Urokinase-type plasminogen activator receptor (uPAR) Biomarker Activity (AID 2283054); settings: primary human coronary artery smooth muscle cells; actives raise or lower the signal;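 note: cell-surface uPAR protein level quantified by ELISA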
[4] = read-out: Vascular cell adhesion molecule 1 (VCAM1), VCAM1 (gene 7412); test: BSK_CASM3C_VCAM1: BioMAP Diversity Plus: CASM3C Assay for Vascular cell adhesion molecule 1 (VCAM1) Biomarker Activity (AID 2283055); settings: primary human coronary artery smooth muscle cells; actives raise or lower the signal;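 note: VCAM-1 protein level quantified by ELISA on the cells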
[5] = read-out: Collagen III, COL3A1 (gene 1281); test: BSK_hDFCGF_CollagenIII: BioMAP Diversity Plus: hDFCGF Assay for Collagen III Biomarker Activity (AID 2283056); settings: primary human foreskin fibroblasts; actives raise or lower the signal
How it was run: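 ELISA read-out of collagen III from human skin fibroblast cultures sampled 24 h post-dosing. Values were derived by bidirectional fitting relative to the DMSO vehicle control.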

[6] = read-out: Epidermal growth factor receptor (EGFR), EGFR (gene 1956); test: BSK_hDFCGF_EGFR: BioMAP Diversity Plus: hDFCGF Assay for Epidermal growth factor receptor (EGFR) Biomarker Activity (AID 2283057); settings: primary human foreskin fibroblasts; actives raise or lower the signal
How it was run: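 Primary human foreskin fibroblasts were exposed to compound for 24 h, after which cell-surface EGFR was quantified by ELISA. Activity was fitted bidirectionally against the DMSO negative control as baseline.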

[7] = read-out: Interleukin-8 (IL8), CXCL8 (gene 3576); test: BSK_hDFCGF_IL8: BioMAP Diversity Plus: hDFCGF Assay for Interleukin-8 (IL8) Biomarker Activity (AID 2283058); settings: primary human foreskin fibroblasts; actives raise or lower the signal
How it was run: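 Cells used are human skin primary fibroblasts. Chemical is added, cultures run 24 h, then IL-8 is quantified by ELISA, and gain or loss versus DMSO control is fitted in both directions.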

[8] = BSK_hDFCGF_Proliferation: Cell Proliferation Assessment in the BioMAP Diversity Plus: hDFCGF Assay (AID 2283059); settings: primary human foreskin fibroblasts;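 note: curves fitted for both rise and fall of signal versus DMSO baseline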
How it was run: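 Primary human foreskin fibroblasts, sub-confluent; […]; 10% TCA fix, 0.1% SRB stain, A560 total protein. Gain/loss fitted bidirectionally vs DMSO control.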

[9] = read-out: Macrophage colony-stimulating factor (MCSF), CSF1 (gene 1435); test: BSK_hDFCGF_MCSF: BioMAP Diversity Plus: hDFCGF Assay for Macrophage colony-stimulating factor (MCSF) Biomarker Activity (AID 2283060); settings: primary human foreskin fibroblasts; actives raise or lower the signal
How it was run: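 Primary human foreskin fibroblasts dosed with chemical; 24 h later, M-CSF quantified by ELISA; curves fitted in both directions vs DMSO negative control.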

[10] = BSK_hDFCGF_SRB: Viability Assessment in the BioMAP Diversity Plus: hDFCGF Assay (AID 2283061); settings: primary human foreskin fibroblasts;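 note: cells exposed to compound for 24 h before the read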
How it was run: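 Readout is SRB absorbance at 560 nm, reflecting total protein in parallel cultures of human foreskin fibroblasts harvested 24 h after chemical dosing. Activity was fitted bidirectionally relative to DMSO.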

[11] = read-out: TIMP metallopeptidase inhibitor 1 (TIMP1), TIMP1 (gene 7076); test: BSK_hDFCGF_TIMP1: BioMAP Diversity Plus: hDFCGF Assay for TIMP metallopeptidase inhibitor 1 (TIMP1) Biomarker Activity (AID 2283062); settings: primary human foreskin fibroblasts; actives raise or lower the signal
How it was run: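 Human skin fibroblasts (primary), hDFCGF system; compound exposure 24 h; TIMP-1 by ELISA; bidirectional fit vs DMSO negative control; overt cytotoxicity by SRB in parallel wells.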

[12] = read-out: Monokine induced gamma interferon (MIG), CXCL9 (gene 4283); test: BSK_hDFCGF_MIG: BioMAP Diversity Plus: hDFCGF Assay for Monokine induced gamma interferon (MIG) Biomarker Activity (AID 2283063); settings: primary human foreskin fibroblasts; actives raise or lower the signal
How it was run: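 Chemicals were added to primary human foreskin fibroblast cultures, which were sampled 24 h later. MIG levels were then quantified by ELISA and responses fitted in both directions relative to DMSO.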

[13] = read-out: Matrix Metallopeptidase 1 (MMP1), MMP1 (gene 4312); test: BSK_hDFCGF_MMP1: BioMAP Diversity Plus: hDFCGF Assay for Matrix Metallopeptidase 1 (MMP1) Biomarker Activity (AID 2283064); settings: primary human foreskin fibroblasts; actives raise or lower the signal
How it was run: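 Primary human foreskin fibroblasts in the hDFCGF system were dosed with test chemical, and MMP1 was measured by ELISA 24 h later. Values come from bidirectional curve fitting against the DMSO baseline.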

[14] = read-out: Vascular cell adhesion molecule 1 (VCAM1), VCAM1 (gene 7412); test: BSK_hDFCGF_VCAM1: BioMAP Diversity Plus: hDFCGF Assay for Vascular cell adhesion molecule 1 (VCAM1) Biomarker Activity (AID 2283065); settings: primary human foreskin fibroblasts; actives raise or lower the signal
How it was run: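 Human foreskin fibroblast primary cells, chemical exposure 24 h; VCAM-1 by ELISA; bidirectional fit, DMSO = negative control/baseline.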

[15] = read-out: Intercellular Adhesion Molecule 1 (ICAM1), ICAM1 (gene 3383); test: BSK_KF3CT_ICAM1: BioMAP Diversity Plus: KF3CT Assay for Intercellular Adhesion Molecule 1 (ICAM1) Biomarker Activity (AID 2283067); settings: primary human keratinocytes with fibroblasts; actives raise or lower the signal
How it was run: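 ICAM-1 levels are measured by ELISA 24 h after dosing a primary human co-culture of keratinocytes and foreskin fibroblasts. Activity in either direction is fitted relative to DMSO vehicle.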

[16] = read-out: Interferon-gamma inducible Protein 10 (IP10), CXCL10 (gene 3627); test: BSK_KF3CT_IP10: BioMAP Diversity Plus: KF3CT Assay for Interferon-gamma inducible Protein 10 (IP10) Biomarker Activity (AID 2283068); settings: primary human keratinocytes with fibroblasts; actives raise or lower the signal
How it was run: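 In a primary skin co-culture of keratinocytes and fibroblasts, IP-10 is quantified by ELISA at 24 h after dosing. SRB staining of parallel wells monitors overt toxicity. Curves are fitted both directions against DMSO.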

[17] = BSK_KF3CT_SRB: Viability Assessment in the BioMAP Diversity Plus: KF3CT Assay (AID 2283069); settings: primary human keratinocytes with fibroblasts;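 note: total protein by sulforhodamine B staining as a cytotoxicity measure; read 24 h after compound addition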
How it was run: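 Human primary keratinocyte plus foreskin fibroblast co-culture exposed to chemicals for 24 h. Total protein measured by 0.1% sulforhodamine B staining after 10% TCA fixation, read at 560 nm; bidirectional fitting versus DMSO baseline.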

[18] = read-out: Interleukin-1 alpha (IL1a), IL1A (gene 3552); test: BSK_KF3CT_IL1a: BioMAP Diversity Plus: KF3CT Assay for Interleukin-1 alpha (IL1a) Biomarker Activity (AID 2283070); settings: primary human keratinocytes with fibroblasts; actives raise or lower the signal
How it was run: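 Human keratinocyte plus foreskin fibroblast primary co-culture, sampled 24 h after chemical dosing. IL-1a measured by ELISA; responses fitted bidirectionally against DMSO baseline (negative control), so gain or loss of signal both count.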

[19] = read-out: Plasminogen activator inhibitor-1 (PAI1), SERPINE1 (gene 5054); test: BSK_hDFCGF_PAI1: BioMAP Diversity Plus: hDFCGF Assay for Plasminogen activator inhibitor-1 (PAI1) Biomarker Activity (AID 2283066); settings: primary human foreskin fibroblasts; actives raise or lower the signal
How it was run: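 Human foreskin fibroblasts in the hDFCGF system were dosed with compound for 24 h; PAI-1 was quantified by ELISA. Bidirectional curve fitting used DMSO as negative control and baseline.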

Measured: AC50

CC[C@H](NC(=O)c1cc(F)ccc1NS(=O)(=O)c1cccc2cccnc12)c1ccccc1
active: [1] 10.8 µM | [5] 8.58 µM | [8] 21.5 µM
not listed: [19]
inactive: all other assays above

CCCC(=O)OCCC(C)C
not listed: [19]
inactive: all other assays above

Cc1oc2c(NC(=O)c3c(Cl)cccc3Cl)cccc2c1C(C)(C)O
active: [1] 26.5 µM | [2] 29.4 µM | [5] 20 µM | [6] 17.3 µM | [8] 14.1 µM | [11] 12.3 µM | [13] 10.7 µM
not listed: [19]
inactive: all other assays above

O=c1c(-c2ccc(O)cc2)coc2cc(O)cc(O)c12
active: [3] 29.6 µM | [4] 25.7 µM | [8] 11.7 µM | [10] 14.3 µM | [13] 15.1 µM | [19] 20 µM
not listed: [1] | [5] | [6]
inactive: all other assays above

Cc1cc2c(cc1C(F)(F)F)N(C(=O)Nc1ccc(Oc3cccnc3C)nc1)CC2
active: [1] 5.04 µM | [3] 25 µM | [4] 31.1 µM | [8] 1.94 µM | [10] 27.6 µM | [16] 29.9 µM | [17] 26.4 µM | [18] 15.5 µM
not listed: [5]
inactive: all other assays above

CC(C)(O)c1ccc(CNC(=O)c2cccnc2Oc2ccc3nonc3c2)cc1
inactive: all assays above
